Assay outcomes from PubChem.
This is a sample that favours compounds with a hit; in the whole collection about 21% have one here.
Cycloheximide cs – Cycloheximide Counterscreen for Small Molecule Inhibitors of Shiga Toxin | cell reporter, cycloheximide protein synthesis inhibition counterscreen | max response, % | 12% of 300,000 active; in the data active = max response mostly above about 13%, no sharp cut-off; inactive = mostly below about 14%; also: read at 38.3 µM for the half of the compounds with a filed dose; 0% is about no effect
NS1 inh – qHTS Assay for Inhibitors of Influenza NS1 Protein Function. AID 2326, 2010. Potency, µM (titrated, usually from 46.1 µM), for the others: top-dose activity, positive = more growth. 0.4% of 270,000 active; calls by dose curve; also: potency is read from the fitted curve at half-maximal effect; actives are rising curves; nearly all actives have a fitted effect of over 50% in size
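Growth recovery, yeast-based: influenza A NS1 expressed in S. cerevisiae causes slow growth, and suppressors are detected by OD600. The parent strain without NS1 is used as positive control.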
FBPA Giardia inh – qHTS Assay for Inhibitors of Fructose-1,6-bisphosphate Aldolase from Giardia Lamblia. 0.71% of 290,000 active. AID 2451, 2010. purified Giardia FBPA. Potency, µM (highest dose often 59.6 µM), for inactives: top-dose activity, negative = inhibition, hits mostly inhibitors. A8B2U2; also: potency is read from the fitted curve at half-maximal effect; % is scaled to controls: 0 for no effect and ±100 for the full control effect; nearly all actives have a fitted effect of over 55% in size
Target sequence (A8B2U2 whole entry, looked up): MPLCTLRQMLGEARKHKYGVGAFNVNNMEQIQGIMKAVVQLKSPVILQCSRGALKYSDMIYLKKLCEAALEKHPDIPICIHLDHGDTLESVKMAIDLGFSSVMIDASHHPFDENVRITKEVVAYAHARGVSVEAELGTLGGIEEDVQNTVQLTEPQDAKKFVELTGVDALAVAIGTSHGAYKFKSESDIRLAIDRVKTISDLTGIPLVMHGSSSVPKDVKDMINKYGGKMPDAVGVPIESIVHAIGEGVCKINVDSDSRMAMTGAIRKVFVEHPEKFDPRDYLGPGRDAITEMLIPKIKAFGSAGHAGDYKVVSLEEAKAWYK
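Giardia FBPA (40 nM reagent) was preincubated 10 min at RT with compound (up to 57.5 uM final), then substrate plus GAPDH/TPI/NAD/arsenate coupling system with diaphorase/resazurin was added; resorufin fluorescence (525/598 nm) was read after 20 min.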
Pf growth 96h – Primary qHTS for delayed death inhibitors of the malarial parasite plastid, 96 hour incubation. P. falciparum luciferase reporter growth, 96 h. Potency, µM (highest dose often 28.7 µM), for inactives: at the highest dose activity change, negative = inhibition, hits mostly inhibitors. 6.9% of 320,000 active. AID 504834, 2011; also: potency is read from the fitted curve at half-maximal effect; % is scaled to controls: 0 for no effect and ±100 for the full control effect
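P. falciparum expressing integrated firefly luciferase grown in erythrocytes (2% hematocrit, 0.05% parasitemia final) with compounds for 96 hours at 37 C, 5% CO2. Growth inhibition read as loss of luminescence after adding luciferase detection reagent.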
Pf growth 48h – Primary qHTS for delayed death inhibitors of the malarial parasite plastid, 48 hour incubation; 5.9% of 310,000 active; P. falciparum luciferase growth in erythrocytes, 48 h; AID 504832, 2011; Potency, µM (series often up to 28.7 µM), for the others: at the top dose activity change, negative = inhibition, actives largely listed as inhibitors; also: potency is read from the fitted curve at half-maximal effect; % is scaled to controls: 0 for no effect and ±100 for the full control effect
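Erythrocytes infected with P. falciparum carrying an integrated firefly luciferase reporter (2% hematocrit, 0.1% parasitemia final) were exposed to compounds in RPMI 1640 with 0.5% Albumax at 37 C, 5% CO2. Growth inhibition was scored as reduced luminescence.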
Shiga inhibitor – A qHTS for Small Molecule Inhibitors of Shiga Toxin; Vero cells, Shiga toxin protein synthesis inhibition reporter; inhibition, % at 38.7 µM; 9.2% of 290,000 active; AID 2315, 2010; in the data active = inhibition mostly above about 28%, no sharp cut-off; inactive = mostly below about 43%; also: 0% is about no effect
Active calls of the source: *; ? = inconclusive; nt = no result given; + = active, no number. Unless noted, calls follow the shape of the dose curve; as a rule, active = well fitted curve in the direction sought with a large enough effect; inconclusive = small, poorly fitted or top-dose-only effect, or another doubt; inactive = no such curve, though single readings can be large; an effect the other way counts as inactive or inconclusive.

SMILES	Cycloheximide cs	NS1 inh	FBPA Giardia inh	Pf growth 96h	Pf growth 48h	Shiga inhibitor
O=C(CCc1nnc(Cc2ccc(-c3ccccc3)cc2)o1)NCCc1ccccn1	9	-4%	-8%	1%	?	8
CC(C)CNC(=O)c1cccc(NC(=O)C(C)C)c1	-4	nt	7%	?	11%	5
CN[C@@H]1CC[C@H](c2ccc(Cl)c(Cl)c2)c2ccccc21	nt	nt	4%	nt	nt	nt
CCOC(=O)c1ccc2nc(Nc3nc4ccc(F)cc4s3)sc2c1	150*	-5%	11%	24%	99%	147*
Cc1cc(NC(=O)c2nn(C)c(C)c2[N+](=O)[O-])no1	-2	15%	5%	31%	12%	18
Cc1ccc(C(=O)Nc2ccc(S(=O)(=O)N3CCCC3)cc2)s1	14*	nt	-17%	13µM*	?	50
COc1ccccc1C(=O)NCC(=O)OCC(=O)N1CC(C)OC(C)C1 (stereo not given)	nt	nt	nt	12%	?	nt
O=C1C(Cc2ccccc2)C(c2ccccc2)N1c1ccccc1 (stereo not given)	-3	12%	1%	10µM*	?	-17
CC(C)Cn1c(N)c(C(=O)CSc2cc(Cl)ccc2Cl)c(=O)n(C)c1=O	-1	3%	0%	-10%	-14%	-9
Cc1ccc(Nc2ncnc3c2oc2ccccc23)cc1	45*	-63%	-6%	33%	nt	100
CCc1ccc(/C=C\C(=O)N2CCc3ccccc3C2)cc1	13*	-34%	-1%	48%	36%	43*
CC(C)(C)c1ccc(/C=N/NC(=S)NC2CCCCC2)cc1	14	-1%	-1%	?	?	47*
CN(Cc1ccccc1)C(=O)CCC1CCN(S(C)(=O)=O)CC1	3	6%	0%	12µM*	0%	-19
COc1ccc(-c2nc(-c3ccccc3)c(Nc3ccc4ccccc4c3)o2)cc1	nt	nt	0%	nt	nt	nt
O=C(Cc1ccccc1)NCC(=O)OCc1cccc([N+](=O)[O-])c1	-1	-5%	-5%	10%	7%	-7
COc1ccc(NC(C)=O)cc1S(=O)(=O)Nc1ccc2c(c1)OCCO2	24*	-2%	10%	?	45%	17
CCOC(=O)c1[nH]nc(N)c1NC(=O)c1ccc(Cl)cc1Cl	27*	-10%	-3%	-18%	-7%	22
COc1ccc(C(=O)N2CCC3(CCN(C(=O)Nc4cccc(F)c4)CC3)CC2)cc1	nt	nt	-1%	nt	nt	nt
COc1cccc2c(=O)c(C/C=C(/C)Cl)c(C)[nH]c12	-3	-90%	-14%	nt	0.74µM*	-11
Cc1ccc(NC(=O)c2noc3c2CC(C(C)(C)C)CC3)cc1 (stereo not given)	1	-4%	-2%	25%	38%	-1
N/C(=N\OC(=O)C12CC3CC(CC(C3)C1)C2)c1ccccn1	41*	-22%	3%	-27%	?	43*
O=C(Nc1ccc(Cl)cn1)c1cccc(F)c1	32*	-5%	-2%	147%	109%	121*
CCCN1CCC(=O)N([C@H](CSc2ccc(OC)cc2)c2ccccc2)CC1	15*	1%	-1%	?	?	37*
O=C(Nc1cc(C(F)(F)F)ccc1N1CCCCC1)c1cccc([N+](=O)[O-])c1	-3	-2%	3%	?	15µM*	-15
Cc1ccc(NC(=O)C2CCCC2)cc1S(=O)(=O)N1CCOCC1	nt	nt	nt	-31%	-24%	nt
CN(C(=O)c1ccc(N2CCCCC2)c([N+](=O)[O-])c1)C1(C)CCS(=O)(=O)C1 (stereo not given)	-1	-3%	nt	-5%	15%	12
Cc1ccc(-c2nc3c(Cl)cc(Cl)cc3c(=O)n2O)cc1	1	-30%	8%	?	30%	-4
Cc1c(C(=O)NCCCN2CCOCC2)oc2c1C1(CCC2)SCCS1	7	-9%	-12%	-3%	-12%	+
Cc1ccc(C(=O)CCC(=O)NCc2ccc(Cl)cc2)cc1	nt	nt	nt	-20%	?	nt
